Results from PubChem BioAssay AID624405 (Broad Institute, 2012).
About 250 (13%) of roughly 1,900 compounds were called active. About 4% were inconclusive and are not listed.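 The calls were made as follows: active = fitted curve reaches 40% rescue activity at or below the top valid dose, in every test run; inconclusive = test runs disagree, some active and some inactive; inactive = every run misses the threshold or moves the wrong way.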 These entries were drawn from the full list. Entries with a potency or affinity are not part of this list.

Experiment: suppressors of statin myotoxicity in myotubes, dose response, cell-based, C2C12 myotubes, ATP luminescence, cherry pick (AID 624405);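 also: myotubes are challenged with simvastatin at 10 µM to lower ATP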
Settings: C2C12 myotubes + simvastatin, 48 h, scaled: DMSO wells 0, geranylgeraniol wells 100; series mostly up to 19.5 µM

| Compound | outcome |
| --- | --- |
| C[C@@H]1CN([C@@H](C)CO)C(=O)c2cccc(NS(=O)(=O)c3cccs3)c2O[C@@H]1CN(C)C(=O)Nc1ccc(C(F)(F)F)cc1 | inactive |
| C[C@H](CO)N1C[C@H](C)[C@H](CN(C)C(=O)Nc2ccc(F)cc2)OCCCC[C@H](C)Oc2ccc(NC(=O)Cc3ccccc3)cc2C1=O | inactive |
| Fc1ccc(CSc2nnc(CN3CCOCC3)n2-c2ccccc2)c(Cl)c1 | inactive |
| COc1ccc(CN(C)C[C@@H]2Oc3ccc(NS(=O)(=O)c4ccc(F)cc4)cc3CC(=O)N([C@H](C)CO)C[C@H]2C)cc1 | inactive |
| COc1ccc(S(=O)(=O)Nc2ccc3c(c2)CC(=O)N([C@@H](C)CO)C[C@H](C)[C@H](CN(C)Cc2ccc(Cl)c(Cl)c2)O3)cc1 | inactive |
| COc1ccc(S(=O)(=O)Nc2ccc3c(c2)C(=O)N([C@@H](C)CO)C[C@@H](C)[C@@H](CN(C)S(=O)(=O)c2ccc(F)cc2)OCCCC[C@H](C)O3)cc1 | inactive |
| COc1ccc(CN(C)C[C@@H]2Oc3ccc(NS(=O)(=O)c4ccc(Cl)cc4)cc3CC(=O)N([C@H](C)CO)C[C@H]2C)cc1 | inactive |
| COc1ccc(S(=O)(=O)Nc2ccc3c(c2)C(=O)N([C@H](C)CO)C[C@H](C)[C@H](CN(C)S(=O)(=O)c2ccc(F)cc2)OCCCC[C@@H](C)O3)cc1 | inactive |
| C[C@H]1CN([C@@H](C)CO)C(=O)Cc2cc(NS(=O)(=O)c3ccc(F)cc3)ccc2O[C@H]1CN(C)Cc1ccccc1 | inactive |
| COc1ccc(S(=O)(=O)Nc2ccc3c(c2)CC(=O)N([C@@H](C)CO)C[C@@H](C)[C@H](CN(C)Cc2ccc(Cl)c(Cl)c2)O3)cc1 | inactive |
| C[C@@H]1CN([C@@H](C)CO)C(=O)Cc2cc(NS(=O)(=O)c3ccc(Cl)cc3)ccc2O[C@H]1CN(C)Cc1ccc(-c2ccccc2)cc1 | inactive |
| COc1ccc(N=C2S/C(=C\c3cc(C)n(C)c3C)C(=O)N2CC(C)C)cc1 | inactive |
| COc1ccc(NC(=O)Nc2ccc3c(c2)C(=O)N([C@H](C)CO)C[C@H](C)[C@H](CN(C)Cc2ccc(C(F)(F)F)cc2)OCCCC[C@H](C)O3)cc1 | inactive |
| C[C@@H]1CN([C@H](C)CO)C(=O)Cc2cc(NC(=O)CCC(F)(F)F)ccc2O[C@H]1CN(C)Cc1ccc(Oc2ccccc2)cc1 | inactive |
| CN(C)S(=O)(=O)c1ccc(C(=O)NCCOc2ccc(F)cc2)cc1 | inactive |
| COc1ccc(S(=O)(=O)Nc2ccc3c(c2)C(=O)N([C@H](C)CO)C[C@H](C)[C@H](CN(C)S(=O)(=O)c2cccs2)OCCCC[C@H](C)O3)cc1 | inactive |
| C[C@@H]1CCCCO[C@@H](CN(C)S(C)(=O)=O)[C@H](C)CN([C@@H](C)CO)C(=O)c2cc(NS(=O)(=O)c3ccc(F)cc3)ccc2O1 | inactive |
| Cc1oc(C(=O)O)cc1COc1cccc2cccnc12 | inactive |
| c1ccc2c(c1)CCN(Cc1nnnn1Cc1ccc3c(c1)OCO3)C2 | inactive |
| Cc1ccc(C(O)CN2C3=NCCN3c3ccccc32)cc1 (stereo unspecified) | inactive |
| C[C@@H]1CN([C@H](C)CO)C(=O)Cc2cc(NC(=O)Nc3cccc4ccccc34)ccc2O[C@@H]1CN(C)S(=O)(=O)c1cccs1 | inactive |
| C[C@H](CO)N1C[C@H](C)[C@@H](CN(C)C(=O)Nc2ccc(F)cc2)Oc2ccc(NC(=O)Cc3cn(C)c4ccccc34)cc2CC1=O | inactive |
| C[C@@H]1CN([C@@H](C)CO)C(=O)Cc2cc(NC(=O)Nc3cccc4ccccc34)ccc2O[C@@H]1CN(C)S(=O)(=O)c1ccc(Cl)cc1 | inactive |
| Cc1ccc(S(=O)(=O)Nc2ccc3c(c2)CC(=O)N([C@H](C)CO)C[C@H](C)[C@H](CN(C)S(=O)(=O)c2ccc(C)cc2)O3)cc1 | inactive |
| Cc1ccc(S(=O)(=O)Nc2ccc3c(c2)CC(=O)N([C@@H](C)CO)C[C@@H](C)[C@H](CN(C)S(=O)(=O)c2ccc(C)cc2)O3)cc1 | inactive |
| C[C@H]1CN([C@@H](C)CO)C(=O)c2cc(NS(=O)(=O)c3ccc(F)cc3)ccc2O[C@@H]1CN(C)S(=O)(=O)c1ccc(F)cc1 | inactive |

| Compound | outcome |
| --- | --- |
| COc1ccc(S(=O)(=O)Nc2ccc3c(c2)CC(=O)N([C@H](C)CO)C[C@H](C)[C@@H](CN(C)S(=O)(=O)c2ccc(C)cc2)O3)cc1 | inactive |
| Cc1ccc(S(=O)(=O)N(C)C[C@@H]2Oc3ccc(NS(=O)(=O)c4ccc(F)cc4)cc3C(=O)N([C@H](C)CO)C[C@@H]2C)cc1 | inactive |
| O=C(O)c1nn(-c2ccccc2)nc1-c1nn(-c2ccccc2)nc1C(=O)O | inactive |
| O=S(=O)(NN=C1CCCCC1)c1ccccc1 | inactive |
| CC1(C)NC(=O)N(CC(O)Cn2nnc3ccccc32)C1=O (stereo unspecified) | inactive |
| C[C@H](CO)N1C[C@H](C)[C@@H](CN(C)C(=O)C2CCC2)Oc2ncc(C#Cc3cccc(F)c3)cc2C1=O | inactive |
| Nn1c(SCC(=O)N2CCN(S(=O)(=O)c3ccccc3)CC2)nnc1-c1cccs1 | inactive |
| Cc1ccc(S(=O)(=O)Nc2ccc3c(c2)CC(=O)N([C@@H](C)CO)C[C@@H](C)[C@H](CN(C)Cc2ccc(C(F)(F)F)cc2)O3)cc1 | inactive |
| Cc1ccc(C(=O)N2CCSCC2)cc1 | inactive |
| CSCCC(NC(N)=O)C(=O)NCC1CCCCC1 (stereo unspecified) | inactive |
| Cc1ccc(N2CCN(/N=C/c3sccc3C)CC2)cc1 | inactive |
| Cc1noc(C)c1S(=O)(=O)Nc1ccc2c(c1)C(=O)N([C@H](C)CO)C[C@H](C)[C@H](CN(C)S(=O)(=O)c1cccs1)OCCCC[C@H](C)O2 | inactive |
| C[C@@H]1CN([C@H](C)CO)C(=O)Cc2cc(NC(=O)Nc3cccc4ccccc34)ccc2O[C@H]1CN(C)Cc1ccc(Cl)c(Cl)c1 | inactive |
| C[C@@H]1CN([C@@H](C)CO)C(=O)Cc2cc(NC(=O)Nc3cccc4ccccc34)ccc2O[C@H]1CN(C)Cc1ccc2c(c1)OCO2 | inactive |
| O=C(C[C@H]1CC[C@@H](NC(=O)c2ccc3c(c2)OCO3)[C@H](CO)O1)NCc1ccc(Oc2ccccc2)cc1 | inactive |
| COC(=O)c1c(C(=O)OC)c2cc(C)ccn2c1Cl | inactive |
| C[C@@H]1CN([C@@H](C)CO)C(=O)Cc2cc(NS(=O)(=O)c3ccc(F)cc3)ccc2O[C@H]1CN(C)Cc1ccc(Oc2ccccc2)cc1 | inactive |
| C[C@@H]1CN([C@@H](C)CO)C(=O)c2cccc(NS(=O)(=O)c3cccs3)c2O[C@@H]1CN(C)S(=O)(=O)c1ccc(Cl)cc1 | inactive |
| COc1cccc(-c2cnc3c(c2)C(=O)N([C@H](C)CO)C[C@H](C)[C@H](CN(C)S(=O)(=O)c2cccs2)O3)c1 | inactive |
| COc1ccc(C2CC(=O)c3cnc(N)nc3C2)c(OC)c1 (stereo unspecified) | inactive |
| COc1ccc2c(c1OC)C(=O)N(c1ccccn1)C2 | inactive |
| CCOc1ccc(OCCOCCOc2c(Cl)cccc2Cl)cc1 | inactive |
| COC(=O)c1cn(CC(=O)N2C(C)CCCC2C)c2ccccc12 (stereo unspecified) | inactive |
| COc1ccc(S(=O)(=O)Nc2ccc3c(c2)C(=O)N([C@@H](C)CO)C[C@@H](C)[C@H](CN(C)S(=O)(=O)c2ccc(F)cc2)OCCCC[C@H](C)O3)cc1 | inactive |
| O=C(Nc1cccc(Cl)c1)C1CCCN(S(=O)(=O)c2ccc(F)cc2)C1 (stereo unspecified) | inactive |
| CCS(=O)(=O)N1CCCC(C(=O)NCCc2ccc(OC)c(OC)c2)C1 (stereo unspecified) | inactive |

| Compound | outcome |
| --- | --- |
| Cc1ccc(S(=O)(=O)Nc2ccc3c(c2)C(=O)N([C@@H](C)CO)C[C@@H](C)[C@H](CN(C)S(=O)(=O)c2cccs2)O3)cc1 | inactive |
| CCOc1ccc(CNn2nnnc2N)cc1 | inactive |
| C=CCN(c1ccccc1OC)S(=O)(=O)c1cccc(C(=O)OC2CCOC2=O)c1 (stereo unspecified) | inactive |
| CCCNC(=O)N(C)C[C@@H]1Oc2cc(C3=CCCCC3)ccc2S(=O)(=O)N([C@H](C)CO)C[C@@H]1C | inactive |
| CSc1ccccc1NC(=O)c1ccccc1N(Cc1ccccc1)S(C)(=O)=O | inactive |
| Cc1ccc(NC(=O)c2ccccc2N(C)S(C)(=O)=O)cc1C | inactive |
| C[C@@H]1CCCCO[C@@H](CN(C)C(=O)c2ccccc2)[C@H](C)CN([C@@H](C)CO)C(=O)c2cc(NS(=O)(=O)c3cccs3)ccc2O1 | inactive |
| CCOC(=O)c1sc(NC(=O)c2c(C)nn(Cc3ccccc3)c2C)cc1C | inactive |
| COc1ccc(CN2[C@@H](CO)[C@@H]3c4ccccc4NC[C@@H]32)cc1 | inactive |
| COc1ccc(CN2[C@H](CO)[C@@H]3c4ccccc4NC[C@@H]32)cc1 | inactive |
| O=C(Nc1ccccc1Cl)N1C[C@@H]2[C@H](c3ccccc31)[C@@H](CO)N2Cc1ccccc1 | inactive |
| Cc1ccc(S(=O)(=O)Nc2ccc3c(c2)CC(=O)N([C@H](C)CO)C[C@H](C)[C@@H](CN(C)Cc2ccc(C(F)(F)F)cc2)O3)cc1 | inactive |
| O=C(NCc1ccco1)c1ccccc1NS(=O)(=O)c1ccc2c(c1)OCCO2 | inactive |
| FC(F)(F)c1nc2nncn2c2c1CCCCC2 | inactive |
| CCc1ccc(N2CC(C(=O)NC3=NCCS3)CC2=O)cc1 (stereo unspecified) | inactive |
| Cc1ccc(N(CN2CCCC2=O)C(=O)c2ccc(C)c(C)c2)cc1 | inactive |
| CC(C)N1C(=O)CCC1C(=O)N1CCC(Cc2ccccc2)CC1 (stereo unspecified) | inactive |
| CC(C)CC(NC(=O)C1CCC(C)CC1)C(=O)Nc1cccnc1 (stereo unspecified) | inactive |
| COc1ccc(S(=O)(=O)Nc2ccc3c(c2)CC(=O)N([C@H](C)CO)C[C@@H](C)[C@@H](CN(C)Cc2ccc(Cl)c(Cl)c2)O3)cc1 | inactive |
| CC(C)NC(=O)Nc1ccc2c(c1)C(=O)N([C@H](C)CO)C[C@@H](C)[C@H](CN(C)C(=O)C1CCCCC1)OCCCC[C@@H](C)O2 | inactive |
| C[C@@H]1CN([C@H](C)CO)C(=O)Cc2cc(NS(=O)(=O)c3cn(C)cn3)ccc2O[C@H]1CN(C)Cc1ccc(Cl)c(Cl)c1 | inactive |
| C[C@@H]1CN([C@@H](C)CO)C(=O)Cc2cc(NS(=O)(=O)c3cn(C)cn3)ccc2O[C@H]1CN(C)Cc1ccc(Cl)c(Cl)c1 | inactive |
| C[C@H]1CN([C@@H](C)CO)C(=O)Cc2cc(NS(=O)(=O)c3cn(C)cn3)ccc2O[C@@H]1CN(C)Cc1ccc(Cl)c(Cl)c1 | inactive |
| C[C@@H]1CN([C@@H](C)CO)C(=O)Cc2cc(NS(=O)(=O)c3cn(C)cn3)ccc2O[C@@H]1CN(C)Cc1ccc(Cl)c(Cl)c1 | inactive |
